According to PubChem BioAssay (NCATS):
Where “and” joins values, the source holds several entries; their conditions need not be identical. Identical values can stand only once. Records with an inconclusive call do not appear. Values without a mark were called inactive. Calls of active or inactive are those of the source. Unless noted, calls follow the shape of the dose curve; as a rule, active = well fitted curve in the direction sought with a large enough effect; inconclusive = small, poorly fitted or top-dose-only effect, or another doubt; inactive = no such curve, though single readings can be large; an effect the other way counts as inactive or inconclusive.

Target: Luciferin 4-monooxygenase (Photinus pyralis) (UniProt P08659)
Test: Biochemical firefly luciferase enzyme assay for NPC (AID 624030);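 also: purified P. pyralis luciferase at 10 nM with luciferin and ATP substrate; 0% = DMSO and -100% = full luciferase inhibition by PTC124 control; nearly all actives have a fitted effect of over 70% in size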
Settings: purified P. pyralis luciferase, luminescence, 5 min; series mostly up to 58.6 µM; activity change, negative = inhibition: at the top concentration
How it was run: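 Counter-screen for direct inhibition of the luciferase enzyme by approved-drug library compounds, run at 10 nM enzyme in 50 mM Tris acetate (final). Luminescence was read within 5 min of enzyme-buffer addition and normalized to PTC124 versus DMSO (0%).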

Luciferin 4-monooxygenase (Photinus pyralis), sequence (P08659 whole entry, looked up): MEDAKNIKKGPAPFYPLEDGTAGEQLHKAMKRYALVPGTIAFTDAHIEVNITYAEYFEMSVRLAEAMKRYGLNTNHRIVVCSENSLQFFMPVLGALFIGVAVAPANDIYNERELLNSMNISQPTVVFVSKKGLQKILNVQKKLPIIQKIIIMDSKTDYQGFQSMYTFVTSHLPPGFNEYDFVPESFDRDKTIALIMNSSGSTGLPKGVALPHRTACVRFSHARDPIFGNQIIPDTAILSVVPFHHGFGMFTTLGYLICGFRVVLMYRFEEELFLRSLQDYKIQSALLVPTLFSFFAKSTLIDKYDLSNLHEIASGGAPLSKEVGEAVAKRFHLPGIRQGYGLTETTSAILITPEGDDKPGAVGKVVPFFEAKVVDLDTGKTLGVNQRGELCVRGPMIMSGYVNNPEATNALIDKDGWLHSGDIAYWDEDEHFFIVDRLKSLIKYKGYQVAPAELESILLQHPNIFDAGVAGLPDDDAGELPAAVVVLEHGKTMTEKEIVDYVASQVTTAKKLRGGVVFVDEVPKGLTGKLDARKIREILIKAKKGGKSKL

Structure (SMILES)	activity change, negative = inhibition
CCCCCCCCCCCCCCCC[N+](C)(C)Cc1ccccc1	9.16%
O=C(Oc1ccccc1)c1ccccc1O	-15.1%
c1ccc2occc2c1	-6.29% [at 123 µM]
O=C(NO)c1ccccc1	1.7% [at 123 µM]
CCCCCCCCCCCCCCCC[n+]1ccccc1	11.1%
Nc1ncnc2nc[nH]c12	14.6%
Cc1ncc(CO)c(CO)c1O	-1.74%
COC(=O)c1c(Cl)c(Cl)c(C(=O)OC)c(Cl)c1Cl	-1.04% [at 123 µM]
CC(C)C(C)(C)C(C)(C)C(C)(C)S	-7.1% [at 123 µM]
C[C@]12CCC(=O)C=C1CC[C@@H]1[C@@H]2[C@@H](O)C[C@@]2(C)[C@H]1CC[C@]2(O)C(=O)COC(=O)CCC(=O)O	-3.81%
CN1CCCN(C(c2ccccc2)c2ccc(Cl)cc2)CC1 (stereo not given)	9.59%
Nc1cccc2c(N)cccc12	-10.3% [at 123 µM]
COc1cccc2c1[C@@H]1CN(CCCCn3c(=O)[nH]c4c(sc5ncc(-c6ccccc6)nc54)c3=O)C[C@@H]1CO2	-6.47%
CN1CCC(Nc2ncc3ncnc(Nc4ccc(F)c(Cl)c4)c3n2)CC1	5.69%
OCCOCCN1CCN(C(c2ccccc2)c2ccc(Cl)cc2)CC1 (stereo not given)	3.21%
O=[N+]([O-])c1ccc(O)c2ncccc12	-23.5%

Tested on: not listed separately
Test: S16 Schwann cell viability assay (CellTiter-Glo assay) (AID 624031); also: nearly all actives have a fitted effect of over 70% in size; also: potency is read from the fitted curve at half-maximal effect;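 as to activity change, negative = cytotoxicity: cellular ATP luminescence as a viability measure; plate controls were DMSO-treated cells for no effect and cell-free wells for full effect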
Settings: S16 rat Schwann cells viability, 24 h; series mostly up to 57.5 µM; activity change, negative = cytotoxicity: at the top concentration
How it was run: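 CellTiter-Glo ATP luminescence counter-screen in untransfected S16 rat Schwann cells, 24h compound exposure at 37 degree Celsius after overnight seeding (500-750 cells/well); response scaled between cell-free wells and DMSO (0% activity), curves classed by r2 and magnitude.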

Structure (SMILES)	Potency	activity change, negative = cytotoxicity [%]
CCCCCCCCCCCCCCCC[N+](C)(C)Cc1ccccc1	16.1 µM (active)	
CCCCCCCCCCCCCCCC[n+]1ccccc1	36.1 µM (active)	
Nc1ncnc2nc[nH]c12		14
CC(NCCC(c1ccccc1)c1ccccc1)c1ccccc1 (stereo not given)	25.6 µM (active)	
Nc1c2ccccc2nc2ccccc12		5.6
Nc1ccc2cc3ccc(N)cc3nc2c1		10.1
CN1CCCN(C(c2ccccc2)c2ccc(Cl)cc2)CC1 (stereo not given)	32.2 µM (active)	

Tested on: not listed separately
Test: S16 Schwann cell PMP22 intronic element firefly luciferase assay (AID 624032); also: nearly all actives have a fitted effect of over 30% in size; also: potency is read from the fitted curve at half-maximal effect;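 as to activity change, negative = inhibition: plate controls were DMSO for no effect and PTC124 positive control mean for full effect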
Settings: S16 rat Schwann cells, PMP22 element FLuc, 24 h; series mostly up to 57.5 µM; activity change, negative = inhibition: at the top concentration
How it was run: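 Rat S16 Schwann cells stably carrying a PMP22 intronic element-driven Fluc reporter were seeded overnight, then exposed to compounds for 24 h at 37 °C. Luminescence was normalized to PTC124 (positive control) and DMSO (0% activity).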

Structure (SMILES)	Potency	activity change, negative = inhibition [%]
CCCCCCCCCCCCCCCC[N+](C)(C)Cc1ccccc1	14.4 µM (active)	
Nc1ncnc2nc[nH]c12		13.2
Nc1c2ccccc2nc2ccccc12		-10.5
Nc1ccc2cc3ccc(N)cc3nc2c1		0.389
CN1CCCN(C(c2ccccc2)c2ccc(Cl)cc2)CC1 (stereo not given)	28.7 µM (active)	
CN1CCC(Nc2ncc3ncnc(Nc4ccc(F)c(Cl)c4)c3n2)CC1	36.1 µM (active)	
O=[N+]([O-])c1ccc(O)c2ncccc12		-20.7

Tested on: not listed separately
Test: S16 Schwann cell PMP22 intronic element beta-lactamase assay (AID 624044; calls by dose curve; also: nearly all actives have a fitted effect of over 15% in size; also: potency is read from the fitted curve at half-maximal effect;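 as to ratio activity, negative = inhibition: 0% = DMSO and -100% = potassium clavulanate positive control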)
Settings: S16 rat Schwann cells, PMP22 element beta-lactamase FRET, 24 h; series mostly up to 38.3 µM; ratio activity, negative = inhibition: at the top concentration
How it was run: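 Beta-lactamase reporter under a PMP22 intronic regulatory element in stable S16 rat Schwann cells; 24 h compound exposure. 460 nm blue signal normalized between DMSO (0%) and potassium clavulanate, with 535 nm FRET tracking viability; curves classed by r2 and response.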

Structure (SMILES)	ratio activity, negative = inhibition [%]	Potency
CCCCCCCCCCCCCCCC[N+](C)(C)Cc1ccccc1	-21.8	
Nc1ncnc2nc[nH]c12	-18.8	
CC(NCCC(c1ccccc1)c1ccccc1)c1ccccc1 (stereo not given)	2.08	
Nc1c2ccccc2nc2ccccc12		22.4 µM (active)
CN1CCCN(C(c2ccccc2)c2ccc(Cl)cc2)CC1 (stereo not given)	-15.3	

Tested on: not listed separately
Test: qHTS assay for small molecule agonists of the antioxidant response element (ARE) signaling pathway (AID 651741; active = well fitted activation curve with a large enough effect in the signal ratio; the % refers to the signal ratio; also: potency is read from the fitted curve at half-maximal effect; as to activation: % of control where 0% means no effect)
Settings: HepG2 ARE-bla reporter, beta-lactamase FRET ratio, 16 h; series mostly up to 96 µM; activation: at the top concentration
How it was run: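 Reporter: beta-lactamase under ARE, stably in HepG2. Exposure: 16 h, 37 C, compounds delivered in DMSO by pin tool after 5 h cell preincubation. Readout: FRET substrate fluorescence after 2 h at RT.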

Structure (SMILES)	Potency	activation [%]
OCc1c[nH]c2ccccc12	66.8 µM (active)	
O=C(Oc1ccccc1)c1ccccc1O	inactive	
Nc1ccc(O)cc1	26.6 µM (active)	
Cc1ncc(CO)c(CO)c1O		-0.329
CC(=O)OC/C=C(C)/C=C/C=C(C)/C=C/C1=C(C)CCCC1(C)C	42.2 µM (active) and 54.5 µM (active)	
COC(=O)c1c(Cl)c(Cl)c(C(=O)OC)c(Cl)c1Cl	54.5 µM (active)	
Nc1c2ccccc2nc2ccccc12	10.6 µM (active)	
CC(C)C(C)(C)C(C)(C)C(C)(C)S		4.64
Brc1ccccc1-c1ccccc1		6.91
CC(C)(C)c1ccc(O)c(O)c1	37.6 µM (active) and 48.6 µM (active)	
OCCOCCN1CCN(C(c2ccccc2)c2ccc(Cl)cc2)CC1 (stereo not given)		1.55

Tested on: not listed separately
Test: qHTS assay for small molecule activators of the p53 signaling pathway (AID 651743; active = well fitted activation curve with a large enough effect in the signal ratio, not every such curve was filed as active; the % refers to the signal ratio; also: potency is read from the fitted curve at half-maximal effect; as to activation: % of control where 0% means no effect)
Settings: HCT-116 p53RE-bla, beta-lactamase FRET ratio, 16 h; activation: hits give high values
How it was run: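 Agonist-mode quantitative HTS in HCT-116 cells carrying a p53-response-element beta-lactamase reporter; 16 h compound treatment at 37 C, then FRET substrate loading for 2 h at room temperature and fluorescence read.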

Structure (SMILES)	activation	Potency
OCc1c[nH]c2ccccc12	-1.58%	
c1ccc2occc2c1	-0.261% and -6.48% and -3.89%	
O=C(NO)c1ccccc1	3.57%	
CCCCC(CC)COC(=O)c1ccccc1C(=O)O (stereo not given)	-2.67% and -0.261%	
CCCCCCCCCCCCCCCC[n+]1ccccc1	2.82%	
Oc1ccccc1	-2.44% and -1.24% and 0.0138%	
CC(=O)OC/C=C(C)/C=C/C=C(C)/C=C/C1=C(C)CCCC1(C)C	-8.23% and -2.69%	
Cc1ccc(O)cc1	-3.91%	
COc1cc(C=O)ccc1O	-5.16% and -4.75%	
CCCC(=O)c1cc(O)c(O)cc1O	-5.77%	
O=C(c1ccccc1)c1ccccc1	-6.89% and 0.517%	
CC(C)(c1ccc(O)cc1)c1ccc(O)cc1	-1.88% and -5.31% and -3.08%	
COC(=O)c1c(Cl)c(Cl)c(C(=O)OC)c(Cl)c1Cl	1.22%	
Nc1c2ccccc2nc2ccccc12		11.2 µM (active)
CC(C)C(C)(C)C(C)(C)C(C)(C)S	1.86% and -1.44%	
Brc1ccccc1-c1ccccc1	0.157%	
CC(C)(C)c1ccc(O)c(O)c1	2.58% and -2.7%	
Nc1cccc2c(N)cccc12	-3.42% and 1.45%	
OCCOCCN1CCN(C(c2ccccc2)c2ccc(Cl)cc2)CC1 (stereo not given)	-1.54%	
